The values below come from PubChem BioAssay (NCI).

Test systems include HCT-15 colon; HT29 colon; SNB-75 CNS; SNB-19 CNS; U251 CNS; PC-3 prostate; SK-MEL-5 melanoma; UACC-62 melanoma; LOX IMVI melanoma; SK-MEL-28 melanoma; SK-MEL-2 melanoma; EKVX NSCLC; SN12C renal; UO-31 renal; TK-10 renal; ACHN renal; CAKI-1 renal; A498 renal; CCRF-CEM leukemia; MOLT-4 leukemia.
Holding throughout (assay): NCI-60 one-dose screen, 48 h (100 = growth as untreated, 0 = no growth, -100 = all killed)
Settings in all cases: 10 µM unless noted

Compounds without any hit were thinned out: in the full panel of roughly 83,000, 20% have a hit.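 Percent growth is the endpoint: 0 to 100 indicates growth inhibition (40 means 60% inhibition), 0 means no net growth, and negative values indicate cell death.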 Values without a mark were called inactive. Activity calls are given as the source filed them. How the source made its calls: active means growth percent below 10; inactive means the rest.

In the case of `O=C(COc1ccc(/C=C2\Oc3ccccc3C2=O)cc1)Nc1nccs1`, the growth in the experiment with HCT-15 colon was 104%; in the experiment with HT29 colon, 107%; with SNB-75 CNS, 51.3%; with SNB-19 CNS, 102%; in the experiment on U251 CNS, 90.9%; with PC-3 prostate it was 78.7%. Besides, the growth with SK-MEL-5 melanoma was 105%; with UACC-62 melanoma, 90.6%; in the experiment with LOX IMVI melanoma, 85.1%; with SK-MEL-28 melanoma it was 129%; with SK-MEL-2 melanoma, 93.6%; in the experiment with EKVX NSCLC, 84%. In addition, the growth is 90.3% in the experiment on SN12C renal; -39.8% (active) in the experiment with UO-31 renal; 134% with TK-10 renal; 107% in the experiment on ACHN renal; 68.9% in the experiment with CAKI-1 renal; 116% with A498 renal. Further, the growth with CCRF-CEM leukemia is 0% (active); in the experiment on MOLT-4 leukemia it was 42.3%.
Take `Cc1cc2c(c(C)n1)CN(C(=O)Nc1nc(-c3cncs3)ccc1N)C2`: the growth was 102% with HCT-15 colon; 91% in the experiment with HT29 colon; 90.3% in the experiment on SNB-75 CNS; 99.5% in the experiment on SNB-19 CNS; 86.9% in the experiment with U251 CNS; 104% in the experiment on PC-3 prostate. In addition, the growth was 105% in the experiment on SK-MEL-5 melanoma; 91.9% in the experiment on UACC-62 melanoma; 111% in the experiment on LOX IMVI melanoma; 105% in the experiment with SK-MEL-28 melanoma; 81% with SK-MEL-2 melanoma; 97.3% in the experiment with EKVX NSCLC. The growth in the experiment on SN12C renal is 105%; in the experiment on UO-31 renal, 92%; with TK-10 renal, 62.7%; with ACHN renal it was 106%; in the experiment on CAKI-1 renal, 76.8%; in the experiment on A498 renal, 96%. Moreover, the growth in the experiment on CCRF-CEM leukemia and in the experiment on MOLT-4 leukemia was 107% throughout.
For `COC(=O)c1cc(-c2cc(OC)c(OC)c(OC)c2)[nH]c1N/N=C/c1c(Cl)cccc1Cl`, the growth with HCT-15 colon is 60%; in the experiment on HT29 colon it was 32.4%; in the experiment with SNB-75 CNS it was 3.41% (active); in the experiment with SNB-19 CNS it was 28.5%; in the experiment on U251 CNS, 14.1%; with PC-3 prostate, 12%. In addition, the growth was 58.7% in the experiment with SK-MEL-5 melanoma; 34.8% in the experiment with UACC-62 melanoma; 19.2% in the experiment with LOX IMVI melanoma; 30.1% in the experiment with SK-MEL-28 melanoma; -21.2% (active) in the experiment on SK-MEL-2 melanoma; 64.4% in the experiment with EKVX NSCLC. The growth in the experiment on SN12C renal was 40.6%; with UO-31 renal, 40.9%; in the experiment with TK-10 renal, -47.6% (active); in the experiment with ACHN renal it was 10.1%; in the experiment with CAKI-1 renal, 7.04% (active); in the experiment on A498 renal, -63.6% (active). Further, the growth was 35.6% in the experiment on CCRF-CEM leukemia and 33.2% in the experiment on MOLT-4 leukemia.
Consider `COc1cc(-c2ccc(-c3ccc(C(=N)N)s3)s2)cc(OC)c1OC`, for which the growth in the experiment with HCT-15 colon was 13.6%; with HT29 colon, 4.42% (active); in the experiment with SNB-75 CNS, 75.5%; in the experiment with SNB-19 CNS, 47.6%; with U251 CNS it was 1.13% (active); in the experiment with PC-3 prostate, 47.1%. Moreover, the growth was 23.2% in the experiment with SK-MEL-5 melanoma; 81.3% in the experiment on UACC-62 melanoma; -63.3% (active) with LOX IMVI melanoma; 7.05% (active) in the experiment on SK-MEL-28 melanoma; 70% in the experiment with SK-MEL-2 melanoma; 74.4% with EKVX NSCLC. The growth in the experiment on SN12C renal is 60%; with UO-31 renal, 67.1%; in the experiment with TK-10 renal, 82.8%; with ACHN renal, 2.6% (active); in the experiment on CAKI-1 renal it was 41.7%; in the experiment with A498 renal, 84.5%. In addition, the growth is -7.27% (active) in the experiment with CCRF-CEM leukemia and 4.68% (active) in the experiment with MOLT-4 leukemia.
On to `COc1ccc(C2=NN3C(C2)c2cc(Br)ccc2OC3c2ccncc2)cc1` (stereo not given), for which the growth is 73.1% in the experiment on HCT-15 colon; 109% in the experiment on HT29 colon; 78.8% in the experiment with SNB-75 CNS; 81.4% in the experiment on SNB-19 CNS; 75.3% in the experiment with U251 CNS; 63.2% in the experiment with PC-3 prostate. The growth is 93.2% with SK-MEL-5 melanoma; 71.5% with UACC-62 melanoma; 62% in the experiment with LOX IMVI melanoma; 105% in the experiment with SK-MEL-28 melanoma; 97.5% in the experiment with SK-MEL-2 melanoma; 83.6% in the experiment with EKVX NSCLC. Moreover, the growth was 83.3% in the experiment with SN12C renal; 44.6% in the experiment on UO-31 renal; 98.6% with TK-10 renal; 80.7% in the experiment on ACHN renal; 45.2% in the experiment with CAKI-1 renal; 95.6% in the experiment with A498 renal. Also, the growth was 70% with CCRF-CEM leukemia and 68.5% with MOLT-4 leukemia.
Turning to `O=c1c2cccc3c(N4CCOCC4)ccc(c32)c2nc3ccccc3n12`, the growth was 81% in the experiment with HCT-15 colon; 93.7% with HT29 colon; 79.1% in the experiment with SNB-75 CNS; 95.8% in the experiment with SNB-19 CNS; 90.7% in the experiment on U251 CNS; 99.9% with PC-3 prostate. For the same compound, the growth with SK-MEL-5 melanoma was 73.4%; in the experiment with UACC-62 melanoma, 62.1%; in the experiment with LOX IMVI melanoma it was 84.8%; in the experiment with SK-MEL-28 melanoma, 107%; in the experiment on SK-MEL-2 melanoma, 108%; in the experiment on EKVX NSCLC it was 38.3%. In addition, the growth with SN12C renal is 87.6%; in the experiment with UO-31 renal, 65.9%; with TK-10 renal it was 71.8%; with ACHN renal, 91.1%; with CAKI-1 renal, 69.6%; in the experiment on A498 renal, 101%. The results for the growth with CCRF-CEM leukemia and in the experiment with MOLT-4 leukemia were 93.1% and 90.8%, respectively.
